The list is not random: actives were taken first. Their share in the collection is about 5.7%.
KB-3-1 cytotox – kills parental KB-3-1 adenocarcinoma cells; 1.4% of 400,000 active; Potency, µM (top dose mostly 46.1 µM), hits mostly cytotoxic; KB-3-1 viability, CellTiter-Glo ATP luminescence, 72 h; AID 1347075; further: nearly all actives have a fitted effect of over 60% in size
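KB-3-1 parental drug-naive adenocarcinoma cells in DMEM/10% FBS, incubated 72 h at 37 C with pin-transferred compounds across a concentration series. Viability by CellTiter-Glo luminescence; concentration-response curves fitted after normalization.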
KB-V1 cytotox – kills drug-selected multidrug resistant KB-V1 cells | 3.4% of 400,000 active | KB-V1 MDR cells viability, CellTiter-Glo, 72 h | Potency, µM (titrated, usually from 46.1 µM), usual class: cytotoxic; further: nearly all actives have a fitted effect of over 60% in size
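Luminescent ATP read-out (CellTiter-Glo, 10 min) measures survival of drug-selected KB-V1 MDR cells after 72 h, 37 degrees C compound exposure. Medium: phenol-red-free DMEM, 10% FBS. Values from fitted concentration-response curves.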
HT1080 IDH1KD tx – toxicity to HT-1080 IDH1 knockdown cells (counter line); HT-1080 IDH1 knockdown viability, ATP luminescence, 48 h; Potency, µM (highest dose often 46.1 µM), usual class: cytotoxic; 2% of 360,000 active
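After a 2 h attachment period, IDH1KD HT-1080 cells took pin-transferred compound for 48 h at 37 °C; ATP-based luminescence after 10 min room-temperature reagent incubation reported viability.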
HT1080-NT tox – kills 2HG-producing HT-1080-NT fibrosarcoma cells. HT-1080-NT fibrosarcoma viability, CellTiter-Glo ATP luminescence, 48 h. Potency, µM (top dose mostly 46.1 µM), actives largely listed as cytotoxic. 1.6% of 360,000 active;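 further: NT is the 2HG producing partner of a matched IDH1 knockdown line; nearly all actives have a fitted effect of over 55% in size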
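Read-out is CellTiter-Glo luminescence after 10 minutes at room temperature, following 48 hours' compound treatment of HT-1080-NT cells (750 cells/well, RPMI, 5% FBS, 37 degrees C).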
Numbers stand for hits; n = inactive; u = inconclusive; x = no result given; ! = not active in a repeat; [ ] = another dose, or the depositor's remark. The call rests on the fitted dose curve; in most records, active means well fitted curve in the direction sought with a large enough effect; inconclusive means small, poorly fitted or top-dose-only effect, or another doubt; inactive means no such curve, though single readings can be large; an effect the other way counts as inactive or inconclusive.

SMILES	KB-3-1 cytotox	KB-V1 cytotox	HT1080 IDH1KD tx	HT1080-NT tox
Cc1ccc(C)c(N=Nc2ccc(O)c3ncccc23)c1	n	u	u	u
Oc1ccc(-c2cnc(-c3ccc(O)cc3)nc2)cc1	u	n	0.21µM	u
CC(=O)N1CCc2c(sc3c2c(=O)n(-c2cccc(Cl)c2)c(=O)n3Cc2ccc(F)cc2Cl)C1	n	n	x	x
COc1ccc(CNC(=O)c2c(C)oc3c2C(=O)c2ccccc2C3=O)cc1	u	n	n	u
COc1cc(OC)c2c(-c3cccc(-c4ccc(NC(C)=O)cc4)c3)cc(=O)oc2c1	n	n	0.92µM	0.52µM
COc1cccc(N2CCN(c3ccc(S(=O)(=O)N4CCN(C)CC4)cc3[N+](=O)[O-])CC2)c1	u	u	n	n
Cc1ccc(-n2c3c(c(=O)[nH]c2=O)C(NC(=O)C(C)(C)C)(C(F)(F)F)C(=O)N3)cc1 (stereo not drawn)	n	n	x	x
COc1ccccc1NC(=O)Cn1c(=O)n(-c2ccc(C)cc2)c(=O)c2ccc(C(=O)NCc3ccco3)cc21	n	n	x	x
O=C(COc1ccc2ccccc2c1Br)N1CCCCC1	n	n	n	n
CC[n+]1c(C)sc2c3ccsc3ccc21	n	n	n	n
CN(C)CCCN(C(=O)c1ccc([N+](=O)[O-])s1)c1nc2cc3c(cc2s1)OCCO3	n	n	n	n
C=C1CCC[C@]2(C)C[C@H]3OC(=O)C(CNC(CC)CO)[C@H]3CC12 (stereo partly drawn)	n	n	20.6µM	u
O=C(Nc1ccc(N2CCCCC2)c(Cl)c1)c1ccc2c(c1)OCCO2	16µM	u	u	u
CSC(=S)NCc1cccnc1	25.9µM	n	u	u
CC(C)c1nnc(NC(=O)C2CCN(c3cnccn3)CC2)s1	n	23µM	n	n
Cc1cc(C(=O)CSc2nnnn2C)c(C)n1-c1ccc2c(c1)OCCO2	n	20.6µM	n	n
Cc1cc2c(cc1C)CSC(c1c(O)ccc3ccccc13)SC2	u	n	u	23µM
CC(C)C[C@@H](CN1CCCC1CN1C(=S)NC[C@@H]1Cc1ccc(O)cc1)N1C[C@H](Cc2ccc(O)cc2)N(CC2CCCCC2)C1=S (stereo partly drawn)	u	u	u	18µM
CCOc1ccc(/C=N/NC(=O)c2[nH]ncc2Br)c(O)c1	n	u	5.2µM	7.3µM
COc1ccc(NC(=O)CSc2nc3c(c(=O)[nH]2)CCC3)cc1	n	n	x	x
COCc1c(C(=O)NCCOc2ccc(Cl)cc2)oc2ccccc12	n	n	n	n
COc1cc(C(=O)Nc2nnc(Cc3ccccc3)s2)cc(OC)c1OC	n	n	10µM	u
COc1ccc(N2CCN(C(=O)c3c(C)oc4ncn(CC(C)C)c(=O)c34)CC2)cc1	n	n	x	x
CCOc1ncccc1C(=O)N1CCN(c2cc(Cl)ccc2C)CC1	2.1µM	0.82µM	1.3µM	1µM
CN(C(=O)COC(=O)c1n[nH]c2ccccc12)c1ccccc1	n	8.2µM	n	n
SMILES	KB-3-1 cytotox	KB-V1 cytotox	HT1080 IDH1KD tx	HT1080-NT tox
CN(c1ccccc1)S(=O)(=O)c1cccc(NC(=O)CC(C)(C)C)c1	n	2.59µM	n	n
Cc1noc(C)c1CSc1nc2ccccc2c(=O)n1-c1ccc(Cl)cc1	u	23µM	7.1µM	10µM
COc1ccc(NC(=O)Cn2c(=O)n(-c3cccc(C)c3)c(=O)c3c2c2cc(C)ccc2n3C)cc1OC	n	n	x	x
CC1CCCN(S(=O)(=O)c2ccc3c(c2)CCN3C(=O)CCC(=O)O)C1 (stereo not drawn)	n	n	x	x
CC(C)(C)OC(=O)N1CCC(c2c(C(=O)NCCc3ccccc3)cnn2-c2ccc(F)cc2)CC1	u	n	x	x
NNc1cc2c(nn1)CCN(C(=O)c1ccccc1)C2	18µM	n	u	u
Cc1nn2cc(-c3cccc(Cl)c3)cnc2c1Br	n	u	u	n
C=CCN(c1ccccc1)S(=O)(=O)c1cccc(C(=O)NC2CCN(Cc3ccccc3)CC2)c1	21µM	u	n	n
O=C(CCS(=O)(=O)c1ccccc1)Nc1nnc(C(F)(F)F)s1	u	u	18µM	u
COc1cc(-c2nc3n(n2)C(c2ccc(F)cc2)C2=C(CCCC2=O)N3)cc(OC)c1OC (stereo not drawn)	n	n	n	n
CCOC(=O)c1c(C)c(-c2ccccc2)n(CC(=O)NCCc2cccc(C)c2)c1C	n	n	x	x
COc1ccc2nc(SCC(=O)N(C)C3CCCCC3)[nH]c2c1	n	21µM	n	n
COc1ccc(NC(=O)C2=C(C)C(=O)OC23CCN(C(C)C)CC3)cc1Cl	n	n	x	x
CCOc1ccc(N(CC(=O)Nc2ccccc2C(=O)N2CCOCC2)S(=O)(=O)c2ccc(F)cc2)cc1	n	4.6µM	n	n
CCc1ccc(CN(Cc2cn[nH]c2-c2ccc(OC)cc2)C(=O)Nc2ccc(C)c(F)c2)cc1	n	n	x	x
CCOc1ccccc1NC(=O)c1c(NC(=O)COc2ccccc2)sc2c1CCCCC2	4.61µM	u	x	x
CCN(CC)c1cc(C)c2cc(NC(=O)c3ccccc3OC)ccc2n1	18.4µM!	u	u	u
CCn1c(NCc2cccc(Cl)c2)nc2ccccc21	n	n	x	x
Cc1cc(C)nc(SCC(=O)Nc2ccnc3ccccc23)n1	3.66µM	4.61µM	n	n
Cc1cc(Nc2cccc([N+](=O)[O-])c2)n2c(nc3ccccc32)c1C#N	5.17µM	3.26µM	16.4µM	u
Cc1ccc(S(=O)(=O)N(C)c2ccc3c(c2)C(=O)c2ccccc2-3)cc1	u	20.6µM	n	n
CCc1c(C)c2ccc3c(c2oc1=O)CN(Cc1ccccc1)CO3	n	u	x	x
O=C(CCC1CCCC1)c1c(O)c2ccccc2oc1=O	u	n	n	n
CCCCCCOC(=O)C(C#N)c1nc2ccccc2nc1N1CCOCC1 (stereo not drawn)	n	n	n	n
COc1cc2c(cc1OC)/C(=C/c1ccc(Br)cc1)C(=O)OC2	20.6µM	u	u	u
SMILES	KB-3-1 cytotox	KB-V1 cytotox	HT1080 IDH1KD tx	HT1080-NT tox
CCOc1cc(CNCCO)cc(Br)c1OCc1ccc(Cl)cc1Cl	u	u	21µM	u
COc1ccc(-c2ccc3ncnc(NCc4cccs4)c3c2)cc1	u	n	x	x
CCOC(=O)C1NC(=O)CC1c1ccccc1 (stereo not drawn)	n	n	n	n
C=CC[C@H](CC(=O)N(CCO)Cc1ccccc1)C(=O)N[C@H](COC(=O)[C@@H](CC=C)Cc1ccc(F)cc1)Cc1c[nH]c2ccccc12	u	u	20.6µM	u
CCOc1ccc(-n2c(SCc3ccc(C(=O)OC)o3)nc3c([nH]c4ccccc43)c2=O)cc1	n	u	x	x
Cn1c(N=Nc2ccccc2)nc2ccccc21	n	8.2µM	10µM	8.2µM
O=C(N/N=C/c1ccccc1O)c1ccc2c(c1)OCO2	u	n	u	u
O=C(NNc1ccccc1C(F)(F)F)c1sccc1Cl	x	x	n	n
COc1ccc(N(C(=O)C(C)C)S(=O)(=O)c2ccc(Cl)cc2)cc1	n	18µM	u	n
Cc1ccc(Cn2ccsc2=NC(=O)COC(=O)C(C)C)cc1	16µM	n	u	n
CC(=O)Nc1ccc(S(=O)(=O)NCc2ccc(C(=O)NCCN(C)Cc3ccccc3)cc2)cc1	n	n	n	n
COc1cc(-c2nc3ccccn3c2NCC2CCCO2)ccc1O (stereo not drawn)	n	u	n	n

Assay outcomes (PubChem BioAssay)
